High-throughput results as filed in PubChem BioAssay.
Rows were chosen to be rich in hits. Some 4.5% of all compounds tested hit in one or more screens of this group.
ssDAF-12 act = activates DAF-12 receptor from parasite S. stercoralis. activation, % at 6.8 µM. HEK293 ssDAF-12/GRIP1 lit1-tk-luc reporter, luminescence; % of 3 µM dafachronic acid response. 370,000 compounds, 1% hits. AID 652126;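 active = activation above the mean over all tested compounds plus 3 SD, cut at about 0.9% in these data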;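 note: 0% = DMSO-only wells and 100% = 3 µM delta7-dafachronic acid wells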
DAX1 inh-1 = inhibitors of DAX1 repression of SF-1 activated StAR promoter. HEK293T StAR-luciferase reporter, SF-1/DAX-1 repression relief. inhibition, % at 6.8 µM. 370,000 compounds, 1.1% hits. AID 652010;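 active = inhibition above the mean over all tested compounds plus 3 SD, cut at about 3.6% in these data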;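 note: 0% = DAX-1 cells with DMSO and 100% = cells lacking DAX-1 with DMSO; higher inhibition means more luminescence from relief of DAX-1 repression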
hcDAF12 agonist = activates DAF-12 receptor from parasite H. contortus; HEK293 hcDAF-12 lit1-tk-luc reporter, luminescence; 0% DMSO, 100% Δ7-dafachronic acid; activation, % at 6.8 µM; 370,000 compounds, 1.4% hits;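 active = activation above the mean of all tested compounds plus 3 SD, cut at about 5.5% in these data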;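 note: 100% = response to 3 µM Δ7-dafachronic acid high control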
DAX1 inh-2 = inhibitors of human orphan nuclear receptor DAX1 (NR0B1); P51843; HEK293 Gal4-DAX1 luciferase reporter, luminescence; inhibition, % at 6.75 µM; 340,000 compounds, 0.99% hits; AID 504766;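 active = inhibition above the mean over all tested compounds plus 3 SD, cut at about 4.2% in these data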;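 note: 0% = DAX1-transfected cells with DMSO and 100% = empty-vector control cells with DMSO; inhibition shows as a rise in luminescence from relieved DAX1 repression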
Target sequence (P51843 207-470 limits assumed): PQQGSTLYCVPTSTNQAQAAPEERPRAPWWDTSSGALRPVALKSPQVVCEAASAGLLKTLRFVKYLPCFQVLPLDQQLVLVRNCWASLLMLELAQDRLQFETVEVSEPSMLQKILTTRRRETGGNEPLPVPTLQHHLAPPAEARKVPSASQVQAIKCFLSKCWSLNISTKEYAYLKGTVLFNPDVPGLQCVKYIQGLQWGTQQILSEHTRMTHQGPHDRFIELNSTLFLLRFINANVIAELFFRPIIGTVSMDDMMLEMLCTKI
hgDAF12 agonist = activates the H. glycines DAF-12 receptor ligand-binding domain. HEK293 GAL4-hgDAF12 UAS-luciferase reporter, agonist luminescence; normalized to butyrate control. 370,000 compounds, 1.8% hits. activation, % at 6.8 µM;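 active = activation above a cutoff set at the mean of all screened compounds plus 3 SD, cut at about 10% in these data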;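 note: 0% = DMSO wells and 100% = sodium butyrate wells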
FXN GAA850 act = increases GAA850 frataxin promoter reporter activity; HEK293 lucGAA850 FXN promoter luciferase reporter, 24 h; percent of 10 µM SAHA response; activation, % at 6 µM; 360,000 compounds, 0.56% hits;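 active = activation above the average of all compounds screened plus 3 SD, cutoff fixed separately per campaign, cut at about 7.5% in these data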;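 note: 0% = DMSO wells and 100% = 10 µM SAHA wells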
GAA30 counter = counter-screen for GAA850 frataxin promoter activators: GAA30 promoter activation. shares compounds with FXN GAA850 act. HEK293 lucGAA30 FXN promoter luciferase, 24 h; DMSO = 0%, 5 µM ipriflavone = 100%. 1,900 compounds, 66% hits. activation, % at 6 µM. AID 588350;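 active = mean activation above the mean of solvent-only control wells plus 3 SD, cut at about 22% in these data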;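 note: counterscreen of GAA850 promoter hits where activity marks nonselective or luminescence artifacts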
FXN GAA850 conf = GAA850 FXN promoter activation confirmation | shares compounds with FXN GAA850 act | HEK293 lucGAA850 FXN promoter luciferase reporter, 24 h; 100% = activation by SAHA | activation, % at 6 µM | 1,900 compounds, 86% hits | AID 588351;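 active = mean activation above a set limit taken from the primary screen, cut at about 8% in these data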;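 note: 0% = DMSO wells and 100% = 10 µM SAHA wells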
Active calls of the source: *; / = not tested or not shown.

SMILES | ssDAF-12 act | DAX1 inh-1 | hcDAF12 agonist | DAX1 inh-2 | hgDAF12 agonist | FXN GAA850 act | others
COC(=O)C1CN(Cc2cn(Cc3ccccc3)nn2)CCS(=O)(=O)N1Cc1ccccc1 (stereo unspecified) | -2 | 0 | -3 | / | -1 | /
O=C(CCc1ccccc1)N[C@H]1[C@H](OC(=O)c2ccc3ccccc3n2)CCC[C@@]12C(=O)N(Cc1ccccc1)c1ccccc12 | -1 | 0 | -1 | / | 1 | /
O=C(Nc1ccccc1F)c1coc(=O)c(Br)c1 | 0 | 0 | -2 | 2 | 4 | 2
O=C(c1ccccc1)c1ccccc1N1C(=O)C=CC1=O | -1 | 0 | 2 | 1 | 0 | 0
Cc1nc(Nc2ccccc2Cl)sc1C(=O)Nc1ccccc1 | -1 | 0 | -1 | 0 | 4 | 16* | GAA30 counter=67*;FXN GAA850 conf=21*
COC(=O)[C@H](CC(C)C)N(Cc1cn(CC2CCCCC2)nn1)S(=O)(=O)c1ccccc1Br | -1 | -2 | -2 | / | 0 | /
O=C(Cc1ccccc1)Nc1ccc(NC(=O)c2ccco2)cc1 | -1 | -1 | 0 | -2 | -2 | 7.9* | GAA30 counter=48*;FXN GAA850 conf=22*
O=C(O)Cn1c2ccccc2c2nc3ccccc3nc21 | / | / | / | 4.9* | / | 10* | GAA30 counter=104*;FXN GAA850 conf=33*
Cc1ccc2nc(-c3cccc(Br)c3)c(Cc3cccc(Cl)c3)n2c1 | 1 | 7.3* | 5 | / | 10 | /
O=C(CCNC(=O)c1ccccc1)N=Nc1c(O)[nH]c2ccccc12 | 21* | 1 | 1 | / | -2 | /
COc1cc(OC)c(N(C)S(=O)(=O)c2cccc(C(=O)OCC(=O)N(C)Cc3ccccc3)c2)cc1Cl | -1 | 0 | 0 | -1 | 2 | -1
COc1ccc(/C(C)=N/Nc2ccc(C(=O)O)cc2)cc1OC | 0 | 3 | 6 | 1 | 8 | 8.5* | GAA30 counter=93*;FXN GAA850 conf=32*
COC(=O)[C@]12C[C@H](CC(=O)NCc3ccc(C)o3)C(=O)N(Cc3ccccc3)C1=C[C@H](C1CCCC1)O[C@@H]2C | -1 | 0 | -2 | / | -3 | /
CC(Cc1ccccc1)Nc1ncnc2c1ncn2C1OC(CO)C(O)C1O (stereo unspecified) | -1 | 1 | -3 | 0 | -4 | 8.7* | GAA30 counter=55*;FXN GAA850 conf=25*
CC(C)C(=O)Oc1ccc(CO)cc1[C@H](CCN(C(C)C)C(C)C)c1ccccc1 | -1 | 0 | -2 | / | -3 | /
O=C(NCCc1ccc(Cl)cc1)C1CCC(CNc2c(N3CCCCC3)c(=O)c2=O)CC1 (stereo unspecified) | -1 | 0 | 1 | 0 | 0 | 16* | GAA30 counter=28*;FXN GAA850 conf=5
Cc1ccc(C(=O)c2sc3c(c2N)c(=O)[nH]c(=O)n3CCc2ccccc2)cc1 | 0 | -2 | 3 | 1 | 5 | 4
O=C(NC12CC3CC(CC(C3)C1)C2)c1cc([N+](=O)[O-])ccc1N1CCOCC1 | -2 | 0 | -2 | 0 | 0 | 10* | GAA30 counter=17;FXN GAA850 conf=10*
C[C@@H]1CN([C@@H](C)CO)C(=O)c2c(c3ccccc3n2C)-c2ccccc2CO[C@H]1CN(C)C(=O)[C@H](C)c1ccccc1 | -2 | -4 | -1 | -1 | -4 | -8
CCc1cc(C(=O)N(C)CC(=O)N(CC(C)C)c2c(N)n(CC(C)C)c(=O)[nH]c2=O)sc1C | / | / | / | 1 | / | 1
O=C(Cn1c(=O)oc2cc(S(=O)(=O)N3CCCCCC3)ccc21)NC1CCCCCCC1 | -2 | 0 | -3 | 0 | -1 | 16* | GAA30 counter=19;FXN GAA850 conf=16*
CCn1c(SCc2c(Cl)cccc2Cl)nc2nc3c(cc2c1=O)CCCC3 | -2 | 0 | -2 | 0 | -2 | 1
COc1ccc(/C=N\NC(=O)COc2ccccc2Cl)cc1Cn1nc(C)cc1C | -1 | 0 | -1 | 0 | 1 | 0
COc1cccc(/C=C/C(=O)c2ccc3c(c2)OCCO3)c1OC | -1 | 0 | 0 | 0 | 10* | 7.9* | GAA30 counter=98*;FXN GAA850 conf=39*
O=C(Nc1cccc(C(F)(F)F)c1)C(=O)N1CCCCC1 | -2 | 0 | 0 | -1 | 2 | 8.1* | GAA30 counter=53*;FXN GAA850 conf=21*
SMILES | ssDAF-12 act | DAX1 inh-1 | hcDAF12 agonist | DAX1 inh-2 | hgDAF12 agonist | FXN GAA850 act | others
Cc1ccc2nc3ccc(N4CCCCCCC4)nn3c(=O)c2c1 | -1 | 1 | 1 | 2 | 6 | 1
CC1(C2CCC3(C)OC3C2)CO1 (stereo unspecified) | -2 | 0 | 1 | 1 | 5 | 4
CCC(c1c[nH]c2ccccc12)c1cn(C)c2ccccc12 (stereo unspecified) | -1 | 0 | 5 | / | 4 | /
CCn1c(=O)[nH]c(=O)c2c(N)c(C(=O)c3cc(F)ccc3F)sc21 | -1 | -2 | -1 | 0 | -1 | 8.7* | GAA30 counter=23*;FXN GAA850 conf=18*
CC1CCN(C(=O)c2cc3ccccc3o2)CC1 | -1 | 2 | 4 | 1 | 6 | 5
CCOC(=O)c1sc(-c2ccc(Br)cc2)cc1N | 1 | 3 | 4 | 2 | 11* | 16* | GAA30 counter=117*;FXN GAA850 conf=43*
CC1CC(C)CN(C(=O)c2cc3cc(Br)cc(Br)c3o2)C1 (stereo unspecified) | 0 | 1 | 1 | 0 | 2 | 10* | GAA30 counter=62*;FXN GAA850 conf=26*
O=C(CCc1c[nH]c2ccccc12)N=Nc1c(O)[nH]c2ccccc12 | -1 | -1 | -2 | -1 | 0 | 0
O=C(/C=C/c1ccccc1)/C=C/c1ccccc1 | -2 | -1 | -1 | 0 | -7 | 7.9* | GAA30 counter=32*;FXN GAA850 conf=30*
CCc1ccccc1N1CC(C(=O)Nc2nccs2)CC1=O (stereo unspecified) | -1 | -1 | -1 | 0 | -1 | -1
CC(=O)Oc1ccc(C(=O)Cc2ccccn2)c(O)c1 | -1 | 1 | 2 | 0 | 0 | 11* | GAA30 counter=23*;FXN GAA850 conf=12*
CCN(CC)S(=O)(=O)c1cccc(C(=O)NC2=NCCS2)c1 | 0 | 0 | -2 | 1 | -2 | 3
O=C1COc2ccc(C(=O)CCl)cc2N1 | -1 | -1 | 1 | / | -1 | 9.8* | GAA30 counter=202*;FXN GAA850 conf=-13
Cc1cc(/C=C2\NC(=S)N(C)C2=O)ccc1N1CCCC1 | -1 | 1 | 2 | 1 | 10 | 7.6* | GAA30 counter=107*;FXN GAA850 conf=50*
CC(C)(C)n1nnnc1C(c1cccnc1)N(Cc1ccccc1)Cc1ccco1 (stereo unspecified) | -1 | -1 | -3 | 0 | 0 | 7.9* | GAA30 counter=11;FXN GAA850 conf=9.0*
Cc1cccc(N=NC(=S)NNc2cccc(C)c2)c1 | 0 | 3.7* | 6.1* | 2 | 9 | 5
COC(=O)[C@H](C)NC(=O)NCc1ccccc1F | 0 | 0 | 4 | -1 | 0 | 9.4* | GAA30 counter=18;FXN GAA850 conf=6
CCN1C(=O)[C@H]2[C@@H](c3ccc(C)cc3)N3C(=O)N(c4cccc(F)c4)C(=O)[C@@]3(CC)[C@H]2C1=O | -1 | -1 | -2 | 2 | 0 | 3
CCCN1C(=O)/C(=C/c2ccc(N3CCCC3)c(C)c2)NC1=S | -1 | -1 | -3 | -2 | 2 | 0
